The results in this text go back to PubChem BioAssay (NCATS).

“And” between values parts separate entries of the source, which are not always exact repeats. Equal entries are not always repeated. Results filed as inconclusive are left out. The source made the active and inactive calls. Calls follow the shape of the dose curve; as a rule, active = well fitted cell-killing curve with a large enough effect; inconclusive = small, poorly fitted or top-dose-only effect; inactive = no such curve, though single readings can be large or run the other way.
Potency is read from the fitted curve at half-maximal effect.

This assay is described as follows: qHTS of pediatric cancer cell lines to identify multiple opportunities for drug repurposing: Primary screen for NB1643 cells (AID 1347099). Also: nearly all actives have a fitted effect of over 50% in size. Particulars: NB1643 neuroblastoma viability, CellTiter-Glo luminescence, 48 h; series mostly up to 46 µM; activity change, negative = cytotoxic: at the top concentration. The source says: Drug repurposing or repositioning has been offered as a strategy for drug development in oncology programs. This approach has special potential for childhood cancers and other rare or orphan diseases, where the expected return on new drug development has been a disincentive to pharmaceuticals. […] In this project we exploit the poly-pharmacology of drugs to discover new indications via phenotypic screening of a panel of 19 well-characterized cell lines derived from solid tumors seen in children and adolescents. The goal is to identify approved drugs with previously unrecognized anticancer properties that has the potential to reveal new mechanisms and biological processes involved in carcinogenesis or drug resistance. We employed a titration-based paradigm (quantitative high-throughput screening or qHTS), where all compounds were tested at multiple concentrations for their effect on cell viability. Concentration-response curves (CRCs) were derived directly from the primary screen, and both potency and efficacy values were used to identify compounds with robust bioactivity profiles. We screened the NIH Chemical Genomics Center (NCGC) Pharmaceutical Collection (NPC) and Mechanism Interrogation Plate (MIPE) small molecule collections of approved and investigational compounds against these cell lines; and measured metabolically active cells after 48 hours of compound treatment as a proxy for cell viability. […] Assay Submitter: Nathalia J. Martinez, National Center for Advancing Translational Sciences, National Institutes of Health, Rockville, MD, USA; email: natalia.martinez@nih.gov Shen, M et al. Quantitative high-throughput phenotypic screening of pediatric cancer cell lines identifies multiple opportunities for drug repurposing. Oncotarget 2017 Dec 19;9(4):4758-4772. PMID 29435139.
The cells were obtained from University of North Carolina (UNC), Pediatric Preclinical Testing Program (PPT), and Coriell Institute (CI). qHTS cell viability assay: Cells were assayed in growth media at a density of 500-1,000 cells/well. Five microliters of cells were dispensed into 1,536-well, white, solid-bottom, TC-treated plates (Greiner Bio One) using a multidrop dispenser and incubated at 37 degrees C, 5% CO2, under a humidified atmosphere for 5 hours. Twenty-three nanoliters of compounds and controls (neutral control DMSO or positive control bortezomib at final concentration of 2.3 µM) were subsequently transferred by Kalypsys pintool. For primary screens, the MIPE collection was tested at 11-point dilutions (final concentrations range from 0.78 nM to 46 µM) and the NPC collection at 8-point dilutions (final concentrations range from 0.59 nM to 46 µM). Compounds tested in follow-up screens were assayed at 11-point dilutions. Cells were incubated for 48 hours, followed by addition of 3 µL of CellTiter-Glo (Promega). After a 15 min incubation at room temperature, samples were analyzed for luminescence intensity using a ViewLux High-throughput CCD imager equipped with clear filters.
A general note: In qHTS, concentration-response curves come from the screen itself.
For `Nc1nc2c(ncn2COC(CO)CO)c(=O)[nH]1`, the Potency result was “inactive”.
Still for that read-out and setting: for `COc1cc2nc(N3CCN(C(=O)c4ccco4)CC3)nc(N)c2cc1OC` the value was 26.4 µM (active).
For `COc1ccc(C2CNC(=O)C2)cc1OC1CCCC1` (stereo not given), the “activity change, negative = cytotoxic” value was -4.39% (inactive).
For the compound `Nc1c2c(nc3ccccc13)CCCC2`, the Potency entry is “inactive”.
As for `Cn1c(=O)c2[nH]cnc2n(C)c1=O`, the “activity change, negative = cytotoxic” value was -15% (inactive).
Consider `NC(=O)OCC(COC(N)=O)c1ccccc1`, for which the Potency result was “inactive”.
Same read-out and setting: for `O=C(CCCN1CCC(O)(c2ccc(Cl)cc2)CC1)c1ccc(F)cc1` the value was “inactive”; for `CC1(C)O[C@H]2CC(=O)OC[C@]23[C@H]2CC[C@@]4(C)[C@H](c5ccoc5)OC(=O)[C@H]5O[C@]54[C@]2(C)C(=O)C[C@@H]13`, “inactive”.
As for `COc1ccccc1N1CCN(CC(O)COc2cccc3ccccc23)CC1` (stereo not given), the “activity change, negative = cytotoxic” value was 4.38% (inactive).
Still for that read-out and setting: to `NCCc1cnc[nH]1` belongs 21.7% (inactive).
Regarding `CN1CCN(C2=Nc3cc(Cl)ccc3Nc3ccccc32)CC1`, the Potency entry is “inactive”.
Same read-out and setting: for `O=C(c1ccc(F)cc1)C1CCN(CCn2c(=O)[nH]c3ccccc3c2=O)CC1` the value was “inactive”.
Turning to `Nc1nnc(-c2cccc(Cl)c2Cl)c(N)n1`, the “activity change, negative = cytotoxic” value is 16.2% (inactive).
`O=c1c(-c2ccc(O)cc2)coc2cc(O)cc(O)c12`: the Potency entry was “inactive”.
With `CCCNCC(O)COc1ccccc1C(=O)CCc1ccccc1` (stereo not given), the Potency result was “inactive”.
Regarding `O=C1Cc2cc(CCN3CCN(c4nsc5ccccc45)CC3)c(Cl)cc2N1`, the “activity change, negative = cytotoxic” value was -5.4% (inactive).
Turning to `CCOC(=O)c1ncn2c1CN(C)C(=O)c1cc(F)ccc1-2`, the “activity change, negative = cytotoxic” value is 9.22% (inactive).
Same read-out and setting: to `NS(=O)(=O)c1cc2c(cc1Cl)NCNS2(=O)=O` belongs 11.5% (inactive).
Same read-out and setting: to `Cc1ccc(-c2cc(C(F)(F)F)nn2-c2ccc(S(N)(=O)=O)cc2)cc1` belongs -7.48% (inactive).
With `C[C@@H]1CC(=O)NN=C1c1ccc(NN=C(C#N)C#N)cc1`, the Potency was 26.4 µM (active).
For `Clc1ccc2nsnc2c1NC1=NCCN1`, the “activity change, negative = cytotoxic” value is 30.3% (inactive).
`Clc1ccc(C(c2ccccc2Cl)C(Cl)Cl)cc1` (stereo not given): the “activity change, negative = cytotoxic” value is -15.6% (inactive).
With `CN(C)CCC=C1c2ccccc2C=Cc2ccccc21`, the Potency result was “inactive”.
Still for that read-out and setting: for `CN(C)C(=O)C(CCN1CCC(O)(c2ccc(Cl)cc2)CC1)(c1ccccc1)c1ccccc1` the value was 26.6 µM (active).
On to `CC(C)(Oc1ccc(C2CC2(Cl)Cl)cc1)C(=O)O` (stereo not given), for which the “activity change, negative = cytotoxic” value was 10.4% (inactive).
`CC[C@@]1(O)C(=O)OCc2c1cc1n(c2=O)Cc2cc3c(CN(C)C)c(O)ccc3nc2-1`: the Potency was 26.6 nM (active) and 296 nM (active).
With `CN(C)c1nc(N(C)C)nc(N(C)C)n1`, the “activity change, negative = cytotoxic” value is 0% (inactive).
As to `NC12CC3CC(CC(C3)C1)C2`, the “activity change, negative = cytotoxic” value is 2.96% (inactive).
For the compound `O=C(C1CCCCC1)N1CC(=O)N2CCc3ccccc3C2C1` (stereo not given), the Potency entry is “inactive”.
The same measure, in the same setting: for `COc1nc(C)nc(Cl)c1NC1=NCCN1` the value was “inactive”.
For `CCc1cccc2c3c([nH]c12)C(CC)(CC(=O)O)OCC3` (stereo not given), the “activity change, negative = cytotoxic” value is -9.76% (inactive).
Still for that read-out and setting: for `Cc1ccc(C(=O)Nc2ccc(S(=O)(=O)O)c3cc(S(=O)(=O)O)cc(S(=O)(=O)O)c23)cc1NC(=O)c1cccc(NC(=O)Nc2cccc(C(=O)Nc3cc(C(=O)Nc4ccc(S(=O)(=O)O)c5cc(S(=O)(=O)O)cc(S(=O)(=O)O)c45)ccc3C)c2)c1` the value was 9.48% (inactive); for `CC#C[C@]1(O)CC[C@H]2[C@@H]3CCC4=CC(=O)CCC4=C3[C@@H](c3ccc(N(C)C)cc3)C[C@@]21C`, -1.02% (inactive).
With `C[C@](N)(Cc1ccc(O)c(O)c1)C(=O)O`, the Potency result is “inactive”.
On the same count and under the same terms, for `O=C(Nc1ccc([N+](=O)[O-])cc1Cl)c1cc(Cl)ccc1O` the value was 820 nM (active) and 590 nM (active); for `NC(=O)NO`, “inactive”.
As to `Cn1cnc2c1c(=O)[nH]c(=O)n2C`, the “activity change, negative = cytotoxic” value was 8.99% (inactive).
Regarding `Cn1c(=O)c2c(ncn2C)n(C)c1=O`, the Potency result was “inactive”.
As to `CC1(CN2CCC(n3c(=O)[nH]c4ccccc43)CC2)OCc2ccccc2-n2cccc21` (stereo not given), the “activity change, negative = cytotoxic” value was 0% (inactive).
Regarding `COc1ccc2[nH]cc(CCNC(C)=O)c2c1`, the Potency result was “inactive”.
